Screening data (PubChem BioAssay)
Rows were chosen to be rich in hits. Some 3.3% of all compounds tested hit in one or more screens of this group.
AmpC inh no detg = blocks E. coli AmpC beta-lactamase in detergent-free assay. P00811. Potency, µM (titrated, usually from 57.1 µM), most hits filed as inhibitors. 330,000 tested, 0.52% active. AmpC nitrocefin hydrolysis, absorbance 480 nm, 0.0001% Triton; further: nearly all actives have a fitted effect of over 20% in size
Target sequence (P00811 whole entry, looked up): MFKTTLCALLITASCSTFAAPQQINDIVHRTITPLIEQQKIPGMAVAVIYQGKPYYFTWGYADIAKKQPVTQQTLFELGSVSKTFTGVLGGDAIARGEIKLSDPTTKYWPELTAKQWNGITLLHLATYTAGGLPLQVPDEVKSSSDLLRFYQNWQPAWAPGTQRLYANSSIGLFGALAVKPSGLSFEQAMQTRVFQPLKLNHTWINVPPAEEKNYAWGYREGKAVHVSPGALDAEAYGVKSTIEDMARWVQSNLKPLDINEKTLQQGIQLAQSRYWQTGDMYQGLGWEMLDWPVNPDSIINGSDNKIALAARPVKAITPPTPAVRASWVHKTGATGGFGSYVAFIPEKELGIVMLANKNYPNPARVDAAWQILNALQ
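20 mM phosphate pH 7.0 + 0.01% (detergent screen) or 0.0001% Triton X-100; 5.3 nM AmpC reagent; cpd preinc 15 min RT; nitrocefin (800 uM stock) to start; A480 q20 s × 4 min; Activity was normalised to no-enzyme and no-compound control wells.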
AmpC inh detg = AmpC beta-lactamase inhibition with detergent present; AmpC hydrolysis of nitrocefin, absorbance 480 nm, 0.01% Triton; AID 485294; 370,000 tested, 0.041% active; Potency, µM (titrated, usually from 114 µM), usual class: inhibitors; further: nearly all actives have a fitted effect of over 25% in size
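20 mM phosphate pH 7.0 + 0.01% (detergent screen) or 0.0001% Triton X-100; 5.3 nM AmpC reagent; cpd preinc 15 min RT; nitrocefin (800 uM stock) to start; A480 q20 s × 4 min; Activity was normalised to no-enzyme and no-compound control wells.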
Sm TGR inh = S. mansoni TGR enzyme inhibition. Q962Y6. purified TGR, DTNB reduction, TNB absorbance 405 nm. Potency, µM (doses to about 114 µM), actives largely listed as inhibitors. 360,000 tested, 3% active; further: nearly all actives have a fitted effect of over 60% in size
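TGR 20 nM + NADPH 100 uM (dispensed conc.), cpd preinc 15 min RT; start with NADPH (500 uM addition) then DTNB (15 mM addition). Kinetic TNB absorbance, 405 nm filter. Four-parameter Hill fit across titration.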
Numbers stand for hits; 0 = inactive; ? = inconclusive; - = not tested or not shown; [ ] = remark or other dose. The call rests on the fitted dose curve; in most records, active means well fitted curve in the direction sought with a large enough effect; inconclusive means small, poorly fitted or top-dose-only effect, or another doubt; inactive means no such curve, though single readings can be large; an effect the other way counts as inactive or inconclusive.

SMILES	AmpC inh no detg	AmpC inh detg	Sm TGR inh
CN(C)CCCN1C(=O)CSC1c1ccccc1 (stereo not drawn)	1µM	?	0
CC1(OC(=O)C2CCCC2)C(=O)C=C2C=C(c3ccsc3)N(CCN3CCOCC3)C=C2C1=O (stereo not drawn)	0	0	0
NS(=O)(=O)c1ccc(N/N=C/c2ccc(C(=O)O)cc2)c([N+](=O)[O-])c1	0	0	0
Cc1ccc2nc3sc(C(=O)Nc4ccc(F)cc4)cc3cc2c1	0	0	0
COc1ccc(C)cc1NCc1cc(=O)oc2cc(-c3ccccc3)c(O)cc12	3.5µM	0	0
Cc1cccc(C(=O)n2nc(-c3ccco3)nc2NCc2ccccc2)c1	-	0	35µM
CC(=O)N1CCc2c(sc3c2c(=O)n(-c2ccccc2Cl)c(=O)n3C)C1	-	0	0
O=C1NC(c2ccccc2)(C(F)(F)F)SC2=CCCCCN12 (stereo not drawn)	0	?	25µM
Cc1nn(C)c(C)c1S(=O)(=O)N(CC(=O)NCCc1ccc(Cl)cc1)c1ccc(C(C)C)cc1	-	0	0
CCCOc1ccccc1C(=O)Nc1ccc(-c2nc3ccc(C)cc3s2)cc1	-	0	0
COc1cc(OC)cc(-n2nnnc2SCC(=O)N2CCCC2)c1	0	?	0
O=C(Nc1nc2ccc(F)cc2s1)c1nc(S(=O)(=O)Cc2ccccc2)ncc1Cl	-	0	?
CCc1ccccc1N1C(=O)CC(Sc2nccc(C)n2)C1=O (stereo not drawn)	0	0	40µM
COc1ccccc1CNC(=O)c1ccc(CSc2nc3ccncc3n2Cc2cccc(F)c2)cc1	-	0	0
O=C(NC(=S)Nc1nc2c(s1)CCCC2)c1ccccc1	0	?	0
CN1CCC(=NNc2ccc(S(=O)(=O)N3CCOCC3)cc2[N+](=O)[O-])CC1	0	0	?
O=C(Nc1ccc2c(c1)OCO2)C1CCCCC1	0	0	0
COc1ccc(CCN2CCCC(CN(C)Cc3cc(Cl)c(O)c(OC)c3)C2)cc1 (stereo not drawn)	0	0	50µM
COC(=O)C1=C(O)/C(=C\c2ccc(CNS(=O)(=O)c3ccccc3)o2)N=C1C	0	0	40µM
O=C(C1COc2ccccc2O1)N1CCN(c2nc3ccc(F)cc3s2)CC1 (stereo not drawn)	-	0	0
CCC(C)NC(=O)C1CCN(C(=O)c2ccc(-n3ccc4ccccc43)s2)CC1 (stereo not drawn)	-	0	0
COC(=O)c1cccc(NC(=O)/C=C/c2ccc([N+](=O)[O-])cc2)c1	0	0	0
CCC(C)NC(=O)CSc1nnc(-c2ccc(C)cc2)c(-c2ccc(C)cc2)n1 (stereo not drawn)	-	0	0
COc1ccc(C(=O)Nc2ccccc2)cc1S(=O)(=O)NCc1ccco1	0	?	45µM
CC(=O)NC(CCS(C)(=O)=O)C(=O)Nc1cccc(C(C)=O)c1 (stereo not drawn)	0	0	45µM
SMILES	AmpC inh no detg	AmpC inh detg	Sm TGR inh
CC1(C)S[C@@H]2[C@H](NC(=O)Cc3ccccc3)C(=O)N2[C@H]1C(=O)O	0	0	0
Cc1ccccc1-c1nc(CS(=O)CC(=O)NCc2ccccc2)c(C)o1 (stereo not drawn)	0	?	22.4µM
CC(=O)Nc1cc(OC(C)=O)c2nonc2c1OC(C)=O	0	?	8.9µM
COc1ccc(C(=O)Nc2ccc(CN3CCOCC3)cc2)cc1Br	0	?	?
CC(=O)Nc1ccc(S(=O)(=O)N2CCC(c3nnnn3-c3ccccc3)CC2)cc1	-	0	0
CCCCn1c(=O)[nH]c(=O)c2c1nc(Cn1ncc(Cl)c(Cl)c1=O)n2CCC	0	0	18µM
COc1ccc(NC(=O)CSc2nc3ccccc3n2CC(=O)N(C)C2CCCCC2)cc1	-	0	0
CC(=O)Nc1nc(C)c(-c2csc(Nc3ccc(O)cc3)n2)s1	?	0	0
O=C(NCc1ccc2c(c1)OCO2)c1ccc2c(c1)N(Cc1cccc(Cl)c1)C(=O)c1ccccc1S2=O (stereo not drawn)	-	0	0
Cc1ccc(NC(=O)Cn2c(CCC(=O)O)ccc2-c2ccc(Cl)cc2)cc1	0	0	?
Cc1nc2c(=O)n(C)c(=O)n(C)c2nc1Cl	0	?	6.31µM
COc1ccc(NC(=O)c2oc3ccccc3c2NC(=O)Cc2coc3cc(C)ccc23)cc1	-	0	0
CCCCn1nnc(N(C(=O)c2cccs2)C(=O)c2cccs2)n1	0	0	4.5µM
CCc1ccc(-n2c(=O)c3ccc(C(=O)NCCc4ccccc4)cc3n(Cc3ccccc3C#N)c2=O)cc1	-	0	0
Cc1ccc(S(=O)(=O)NC(=S)NC2CCCCC2)cc1	0	0	32µM
Cc1ccc(NC(=O)COC(=O)/C=C/c2ccc(Br)o2)cc1S(=O)(=O)N(C)C	0	0	25µM
Cn1c(=O)n(-c2ccc(F)c(Cl)c2)c(=O)c2sc3ccccc3c21	-	0	0
CCSc1ncc(Cl)c(C(=O)N(Cc2ccccc2)c2ccc(OC)cc2)n1	-	0	0
O=C(c1ccco1)N1CCN(C(=O)c2ccc(Cn3cc(Br)cn3)o2)CC1	0	?	40µM
COc1ccc(OC)c(NC(=O)Cn2ncc3c2-c2ccccc2OC3)c1	-	0	0
O=C(/C=C/c1cccc(O)c1)c1cccnc1	0	0	?
CC(=O)c1cccc(NC(=O)CSc2nnc(C(C)N(C)C)n2-c2ccc(F)cc2)c1 (stereo not drawn)	0	0	0
CCCNS(=O)(=O)c1ccc(OCC(=O)NCc2ccco2)cc1	0	?	0
Cc1ccc(C2C(C(=O)c3cc4ccccc4o3)=C(O)C(=O)N2CCN2CCOCC2)o1 (stereo not drawn)	?	0	22µM
COc1ccccc1NC(=O)C1=C(C)Nc2nc(SCc3cc(C)ccc3C)nn2C1c1ccccc1 (stereo not drawn)	-	0	0
SMILES	AmpC inh no detg	AmpC inh detg	Sm TGR inh
O=C(Nc1ccc(-c2csc(Nc3ccc(Cl)cc3)n2)cc1)c1cccc(C(F)(F)F)c1	?	0	0
CC(C)C(=O)NC1CC(=O)N(c2ccc3c(c2)OCCO3)C1 (stereo not drawn)	-	0	0
CCCN1CCN(c2ncc3c(n2)CCN(Cc2ccc(OC)c(OC)c2OC)C3)CC1	-	0	0
CC(=O)c1ccc(NC(=O)COCc2cc(-c3ccco3)on2)cc1	-	0	0
CCN(Cc1ccccc1)C(=O)CS(=O)(=O)c1ccccc1	0	0	0
S=C(Nc1nc2c(s1)CCCC2)NC1CC1	0	?	2.5µM
C[C@H](CCCC/C=C/C(=O)O)O[C@@H]1O[C@@H](C)[C@H](O)C[C@H]1O	0	0	56µM
Cc1ccc(C(=O)Nc2ncc(C)s2)o1	0	0	0
Cc1cccc(NC(=O)c2sc3nc(-c4cc5ccc(O)cc5oc4=O)[nH]c(=O)c3c2C)c1	-	0	0
COCCCn1c(-c2ccco2)nc2ccccc2c1=O	0	0	0
O=[N+]([O-])c1ccc(S(=O)(=O)c2ccccc2)nc1	0	0	0.32µM
COc1ccc(-c2nc(CS(=O)CC(=O)NCc3ccc(C)cc3)c(C)o2)cc1OC (stereo not drawn)	0	0	40µM
COc1ccc(Cl)cc1NC(=O)CCCS(=O)(=O)c1nc(-c2ccc(OC)c(OC)c2)cc(C(F)(F)F)n1	-	0	0
CC(=O)N1CCN(c2ccc([N+](=O)[O-])cc2C=C2C(=O)NC(=O)NC2=O)CC1	0	0	?
COc1cc(NC(=O)c2cc(-c3cccc(Cl)c3)on2)c(OC)cc1Cl	-	0	0
COCCc1nn2c(=O)cc(COC(=O)C(c3ccccc3)c3ccccc3)nc2s1	-	0	0
CCCSCCCNC(=O)C1CCN(c2nc3ccccc3nc2C(F)(F)F)CC1	-	0	0
COc1ccc(S(=O)(=O)c2c(SC)nn(CC(=O)Nc3cccc(C)c3C)c2N)cc1	-	0	0
CCc1ccc(Oc2nnnn2-c2ccc(C(N)=O)cc2)cc1	0	0	0
COc1cc2c(cc1OC)C(C)N(C(=O)c1cc3n(n1)C(C(F)(F)F)CC(c1ccco1)N3)CC2 (stereo not drawn)	0	?	25µM
